High-throughput results: PubChem BioAssay, The Scripps Research Institute Molecular Screening Center
pPAFAH inh – inhibitors of human plasma PAF acetylhydrolase (pPAFAH); Q13093; recombinant pPAFAH, FP-rhodamine probe fluorescence polarization; inhibition, % at 3.39 µM; 330,000 compounds, 1.5% hits; AID 463082;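 active = inhibition above the mean inhibition across the screen plus 3 SD, cut at about 25% in these data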;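 also: inhibitors block binding of the rhodamine activity-based probe so polarization drops; 0% = enzyme with DMSO and 100% = wells lacking pPAFAH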
PME-1 primary – PME-1 (human) inhibition. Q9Y570. recombinant PME-1, FP-Rh probe fluorescence polarization. inhibition, % at 5.9 µM. 320,000 compounds, 0.53% hits. AID 2130;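 active = inhibition above the campaign mean of all compounds plus 3 SD, cut at about 26% in these data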;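 also: competitive labeling of PME-1 active site by serine hydrolase directed probe; 0% = PME-1 with DMSO and 100% = wells lacking PME-1 enzyme; inhibitors block probe labeling so polarization falls and inhibition rises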
Target sequence (Q9Y570 whole entry, looked up): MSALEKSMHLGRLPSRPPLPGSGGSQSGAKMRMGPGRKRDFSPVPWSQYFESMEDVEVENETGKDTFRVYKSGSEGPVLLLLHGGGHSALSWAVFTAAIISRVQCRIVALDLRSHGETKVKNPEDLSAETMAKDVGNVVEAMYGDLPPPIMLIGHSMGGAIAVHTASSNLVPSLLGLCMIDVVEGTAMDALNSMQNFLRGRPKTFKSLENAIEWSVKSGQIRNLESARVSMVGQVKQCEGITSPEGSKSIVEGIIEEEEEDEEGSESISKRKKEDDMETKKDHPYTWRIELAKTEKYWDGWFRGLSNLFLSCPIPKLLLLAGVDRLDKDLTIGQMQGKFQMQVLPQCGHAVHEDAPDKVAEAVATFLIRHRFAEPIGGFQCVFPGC
PAFAH2 FP inh – inhibitors of human PAFAH2; inhibition, % at 3.39 µM; Q99487; 340,000 compounds, 0.99% hits; recombinant PAFAH2, FP-rhodamine activity probe, fluorescence polarization;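 active = inhibition above the mean over all tested compounds plus 3 SD, cut at about 30% in these data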;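 also: inhibitors block probe labeling of enzyme so polarization drops; 0% = enzyme with DMSO and 100% = wells lacking PAFAH2 protein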
PAFAH1B2 FP inh – PAFAH1B2 (human) inhibition; recombinant PAFAH1B2, FP-rhodamine activity probe, fluorescence polarization; inhibition, % at 3.39 µM; 340,000 compounds, 1.2% hits; AID 492953;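 active = inhibition above the mean of all tested compounds plus 3 SD, cut at about 24% in these data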;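 also: 0% = enzyme with DMSO and 100% = wells lacking PAFAH1B2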
Target sequence (P68402 whole entry, looked up): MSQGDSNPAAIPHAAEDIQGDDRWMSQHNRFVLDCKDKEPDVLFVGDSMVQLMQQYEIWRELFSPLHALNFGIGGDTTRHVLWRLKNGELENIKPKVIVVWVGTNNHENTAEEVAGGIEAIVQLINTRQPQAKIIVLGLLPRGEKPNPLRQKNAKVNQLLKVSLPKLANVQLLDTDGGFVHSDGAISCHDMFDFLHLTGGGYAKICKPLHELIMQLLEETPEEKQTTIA
Fam108B counter – Fam108B inhibition, counter-screen for RBBP9 inhibitors; recombinant Fam108B, FP-Rh probe fluorescence polarization; inhibition, % at 9.51 µM; 300,000 compounds, 0.33% hits;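 active = inhibition above the screen mean inhibition plus 3 SD, computed separately per campaign, cut at about 18% in these data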;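 also: inhibitors lower polarization as less probe binds the enzyme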
PAFAH1B3 inh – PAFAH1B3 (human) inhibition; inhibition, % at 3.39 µM; 340,000 compounds, 0.28% hits; Q15102; recombinant PAFAH1B3, FP-rhodamine probe, fluorescence polarization;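 active = inhibition above the screen-wide average of all tested compounds plus 3 SD, cut at about 25% in these data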;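 also: 0% = enzyme with DMSO only and 100% = wells lacking PAFAH1B3 protein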
Fam108b confirm – confirmation of mouse Fam108b serine hydrolase inhibitors; shares compounds with Fam108B counter; recombinant Fam108b, FP-Rh probe fluorescence polarization; inhibition, % at 9.51 µM; 930 compounds, 44% hits; AID 1978;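 active = inhibition above a limit from the primary screen, the mean over all compounds plus 3 SD, cut at about 19% in these data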;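 also: 0% = median of active Fam108b wells and 100% = catalytically dead S170A mutant; inhibitors free the probe so polarization falls as inhibition rises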
Fam108b inh – inhibits mouse Fam108b in gel-based ABPP. 260 compounds, 44% hits. inhibition, % at 20 µM. recombinant Fam108b, fluorophosphonate probe. shares compounds with Fam108B counter; in the data active = inhibition above about 40%
* marks the source's active call; other numbers are inactive results; / = no result shown. The list is not random: actives were taken first. Their share in the collection is about 2.9%.

SMILES	pPAFAH inh	PME-1 primary	PAFAH2 FP inh	PAFAH1B2 FP inh	Fam108B counter	PAFAH1B3 inh	others
O=c1[nH]c(=S)n(Cc2ccc(F)cc2)c(O)c1/C=N/N1CCCCC1	0	-4	2	32*	2	-7
Cc1c(C(c2ccc(Br)cc2)c2c(O)c3ccccc3oc2=O)c(=O)n(-c2ccccc2)n1C (stereo not given)	1	-8	3	1	4	3
COC(=O)C1=C(c2ccc(C(C)=O)cc2)C[C@@H]2CC[C@H]1N2C(=O)NCc1ccc(C(F)(F)F)cc1	1	8	5	35*	/	15
COC(=O)C1=C(c2ccc(OC(F)(F)F)cc2)C[C@@H]2CC[C@H]1N2C(=O)NCCc1ccccc1	30*	-1	-2	3	/	6
CCn1nc(-c2cccs2)nc2c(=O)n(C)c(=O)nc1-2	/	/	56*	47*	/	74*
CC(=O)c1c(O)n(-c2cccc(Cl)c2)c(=O)[nH]c1=O (tested in a mixture with another compound)	5	-1	3	7	2	0
O=c1[nH]c(=S)n(Cc2ccc(F)cc2)c(O)c1C=NCC1CCCO1 (stereo not given)	1	-4	3	34*	-2	1
CCOC(=O)c1ccc2[nH]c(-c3ccc(S(=O)(=O)F)cc3)cc(=O)c2c1	28*	6	8	8	-3	8
CC(C)n1c(O)c(C2c3cc(Cl)ccc3Oc3[nH]c(=O)n(C(C)C)c(=O)c32)c(=O)[nH]c1=O (stereo not given)	/	/	-1	39*	/	3
Cc1cc(C)n(-c2ccc(NN=C(C#N)C#N)cc2)n1	28*	1	7	1	6	4
CC1OC(OC2CC(O)C3(CO)C4C(O)CC5(C)C(C6=CC(=O)OC6)CCC5(O)C4CCC3(O)C2)C(O)C(O)C1O (stereo not given)	/	/	-5	2	/	1
Nc1c(C(=O)NCCCc2ccccc2)c2nc3ccccc3nc2n1Cc1cccs1	-1	2	-14	-1	34*	-1	Fam108b confirm=21*
O=C1NC(=O)C(Cc2ccccc2)(Cc2ccccc2)C(=O)N1Cc1ccccc1	/	/	6	14	/	-4
O=C(N/N=C/c1c(O)n(Cc2ccc(F)cc2)c(=O)[nH]c1=O)c1ccccc1O	32*	19	11	35*	14	19
CCOc1cccc(OCC)c2c(C)[n+](CC3CCCO3)c(C)c1-2 (stereo not given)	19	5	32*	15	5	6
NP(=O)(Oc1ccccc1Cl)Oc1ccccc1Cl	1	98*	-2	24*	0	2
Cc1ccc(-c2nc3ccc(Cl)cc3n2OC(=O)N(C)C)cc1	2	-7	2	62*	-1	6
O=C(N/N=C/c1c(O)n(Cc2ccccc2)c(=O)[nH]c1=O)c1ccccc1O	23	1	47*	34*	21*	33*	Fam108b confirm=42*;Fam108b inh=0
O=C1NC(=S)NC(=O)C1=Cc1ccc2c(c1)CCN2CCCCl	29*	2	/	/	3	/
NS(=O)(=O)c1ccc(N=Cc2c(O)n(-c3ccccc3)c(=O)[nH]c2=O)cc1	0	-3	/	/	-1	/
O=C(Nc1ccccc1)c1c(O)[nH]c(=S)[nH]c1=O	-6	6	-10	-5	-1	5
CCC(c1ccc(C)cc1)N1C(=O)C2C3CCC(O3)C2C1=O (stereo not given)	2	3	-4	7	/	3
CCC(=NCc1cc(OC)cc(OC)c1)c1c(O)n(C)c(=O)n(C)c1=O	1	4	3	8	2	3
O=c1[nH]c2ccccc2n1CCCN1CCC(n2c(=O)[nH]c3cc(Cl)ccc32)CC1	5	-1	-1	3	19*	10	Fam108b confirm=-4
Cc1cc(C)cc(N2C(=O)NC(=O)/C(=C\c3cccn3-c3ccc(Cl)cc3)C2=O)c1	6	-1	39*	43*	6	-2
SMILES	pPAFAH inh	PME-1 primary	PAFAH2 FP inh	PAFAH1B2 FP inh	Fam108B counter	PAFAH1B3 inh	others
Cc1c2cnn(CC(=O)N3CCC4(CC3)OCCO4)c(=O)c2c(C)n1Cc1cccc(Cl)c1	5	-6	2	1	4	1
Cn1c(O)c(/C=C2\N=c3ccccc3=C2CCNC(=S)NC2CC2)c(=O)n(C)c1=O	0	-2	4	56*	4	6
Cc1ccc(N2C(=O)/C(=C/c3ccc(CN(CCC#N)S(C)(=O)=O)o3)C(=O)NC2=S)cc1	28*	-4	33*	-5	-5	2
CC(=O)Nc1ccc(C(c2c(O)c3ccccc3oc2=O)c2c(C)n(C)n(-c3ccccc3)c2=O)cc1 (stereo not given)	1	-5	-3	0	-1	-1
O=c1[nH]c(=S)n(Cc2ccc(F)cc2)c(O)c1C=NCc1cccnc1	6	6	0	28*	0	-5
O=C(N/N=C/c1c(O)n(CCc2ccccc2)c(=O)[nH]c1=O)c1ccccc1O	22	7	4	9	10	13
C[C@]12CCC3C(C1CCC2=O)[C@H](O)C[C@H]1C[C@@H](O)CC[C@]31C (stereo not given in full)	3	/	4	7	/	3
O=C(c1ccc2c(c1)ncn2C1CCCCCC1)N1CCC2(CC1)OCCO2	5	4	6	2	-2	1
CCCN1CCC(NC2CCC(O)CC2)CC1 (stereo not given)	2	-4	6	5	2	11
COc1ccc(Cn2c(O)c(/C=N/NC(=O)c3ccccc3O)c(=O)[nH]c2=O)cc1	27*	-7	18	23	13	20
O=c1[nH]c(=S)n(CCC2=CCCCC2)c(O)c1/C=N/Nc1ccccc1	17	-7	9	35*	6	2
O=C1NC(=O)C(=Cc2ccc(Oc3ccc([N+](=O)[O-])cc3)cc2)C(=O)N1	1	-1	4	7	1	3
CC(C)[C@@]1(NC(=O)[C@@H]2C[C@@H]3c4cccc5[nH]cc(c45)C[C@H]3N(C)C2)O[C@@]2(O)[C@@H]3CCCN3C(=O)[C@H](Cc3ccccc3)N2C1=O	3	0	-2	3	1	8
Cc1ccc(N)cc1C	/	/	-4	-2	/	-2
O=C1NC(=O)N(c2ccccc2)C(=O)/C1=C/c1ccc(Sc2ccccc2)o1	4	-16	39*	60*	-4	6
COc1cc(C=C2C(=O)NC(=O)NC2=O)ccc1OCc1ccc([N+](=O)[O-])cc1	/	/	7	26*	/	2
CCCCCn1c(N)c(C(=O)NCc2cccs2)c2nc3ccccc3nc21	4	10	/	/	5	/
Cc1ccc(S(=O)(=O)N2CCN(C(=O)COC(=O)Cc3ccccc3)CC2)c(C)c1	31*	13	24	7	1	1
